Screening data deposited in PubChem BioAssay by Sanford-Burnham Center for Chemical Genomics.
A selection: hits, their analogues and other compounds. The true share with any hit is near 3.1%.
PPC-1+TRAIL kill – compounds killing PPC-1 cancer cells with TRAIL present, primary screen, TRAIL potentiator project, ATPLite luminescence, uHTS; actives 0.41% (n = 220,000); AID 1443, 2008; cell killing (% activity), % at 4 µM or 5 µM; PPC-1 cells + TRAIL, ATPLite viability luminescence;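 active means cell killing above 50% in the first pass at 4 µM, then a duplicate retest at 5 µM averaging 50% or more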;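 further: plate controls were cells with TRAIL plus DMSO for no effect and medium-only wells lacking cells for full effect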
HIF-2a block – HIF-2a reporter inhibitors, primary screen, luminescence, 786-0 RCC cells; 786-0 RCC cells HIF-2a reporter, luciferase luminescence, overnight; inhibition, % at 18.8 µM; actives 0.72% (n = 360,000); AID 624352, 2012;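 active means inhibition of the luminescence signal of 40% or more relative to plate controls, in a single-dose primary screen at 18.75 µM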
CF NFkB inh – inhibitors of PAF-induced NF-kB signaling, primary screen, cell-based, GFP fluorescence, uHTS | KKLEB NF-kB-GFP reporter, GFP fluorescence overnight | inhibition, % at 5 µM | actives 0.86% (n = 360,000) | AID 588850, 2011;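 active means at least 50% inhibition at 5 µM, scaled per plate between neutral and stimulator controls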;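 further: PAF is a Pseudomonas aeruginosa culture filtrate used as stimulus; plate controls were PAF-stimulated DMSO wells for no effect and unstimulated DMSO wells for full effect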
Peg3 prom inh – Peg3 promoter-driven luciferase inhibitors, primary screen, cell-based, HeLa, luciferase luminescence. HeLa PEG-Prom luciferase reporter, overnight. inhibition, % at 20 µM. actives 1.7% (n = 360,000). AID 588405, 2011;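 active means inhibition of at least 50% at 20 µM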
TRAIL sens C8 – viability loss with TRAIL in NB7+C8 cells, primary screen, TRAIL sensitizer project, cell-based, ATPlite luminescence; inhibition (viability loss, TRAIL sensitization), % at 10 µM; actives 1% (n = 360,000);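 active means compounds causing at least 50% loss of cell viability in the single-dose screen, relative to plate controls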
KKLEB cytotox – cytotoxicity in KKLEB CF airway cells, primary screen, cytotoxicity control for CF NF-kB inhibitor project, cell-based, uHTS, fluorescence assay plates. activity change (cytotoxicity), % at 5 µM. KKLEB CF airway cells viability, ATPlite luminescence, overnight; stronger effect = lower value; cells stimulated with P. aeruginosa culture filtrate. actives 0.36% (n = 360,000);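 active means corrected activity change at or below -50% at 5 µM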
Mdm2-MdmX confirm – retested Mdm2-MdmX interaction blockers, confirmation, cell-based, luminescence, single concentration, set 2; shares compounds with HIF-2a block; SaOS-2 split-luciferase Mdm2/MdmX complementation; inhibition, % at 8 µM; actives 99% (n = 740); AID 504601, 2011;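 active means mean inhibition of the luminescence signal across two replicates at or above 26 percent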
Target sequence (O15151 whole entry, looked up): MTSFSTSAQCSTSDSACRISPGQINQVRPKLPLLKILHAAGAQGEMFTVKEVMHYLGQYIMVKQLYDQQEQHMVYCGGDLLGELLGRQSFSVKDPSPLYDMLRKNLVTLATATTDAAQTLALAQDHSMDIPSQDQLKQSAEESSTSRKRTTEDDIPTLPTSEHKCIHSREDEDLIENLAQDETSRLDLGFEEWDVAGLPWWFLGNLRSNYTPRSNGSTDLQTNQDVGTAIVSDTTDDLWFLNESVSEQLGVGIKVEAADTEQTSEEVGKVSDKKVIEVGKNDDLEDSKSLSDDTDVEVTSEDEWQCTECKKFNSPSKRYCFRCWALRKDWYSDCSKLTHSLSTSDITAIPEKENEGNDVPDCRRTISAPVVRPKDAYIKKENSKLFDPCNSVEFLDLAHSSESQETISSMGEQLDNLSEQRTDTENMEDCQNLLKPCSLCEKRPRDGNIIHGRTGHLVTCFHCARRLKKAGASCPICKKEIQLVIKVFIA
Target sequence (Q00987 whole entry, looked up): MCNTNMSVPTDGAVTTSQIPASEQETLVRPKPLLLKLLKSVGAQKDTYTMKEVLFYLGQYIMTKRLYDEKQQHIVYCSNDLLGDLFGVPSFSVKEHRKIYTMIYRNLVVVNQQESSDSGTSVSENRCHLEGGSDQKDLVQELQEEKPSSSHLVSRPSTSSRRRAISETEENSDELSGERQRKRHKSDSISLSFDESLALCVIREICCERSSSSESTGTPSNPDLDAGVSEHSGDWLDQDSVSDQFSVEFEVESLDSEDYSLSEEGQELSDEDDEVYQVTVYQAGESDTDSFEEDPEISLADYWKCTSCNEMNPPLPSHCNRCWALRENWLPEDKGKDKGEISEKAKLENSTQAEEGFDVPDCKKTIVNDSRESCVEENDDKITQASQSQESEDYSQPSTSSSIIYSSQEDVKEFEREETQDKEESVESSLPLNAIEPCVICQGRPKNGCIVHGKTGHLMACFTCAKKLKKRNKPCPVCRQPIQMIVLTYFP
HIF-2a inh conf – HIF-2a reporter inhibitor retest, confirmation, luminescence, 786-0 RCC cells. HIF-2a luciferase reporter luminescence, overnight. shares compounds with HIF-2a block. actives 56% (n = 1,800). AID 651580, 2012. inhibition, % at 18.8 µM;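 active means mean inhibition across four replicates of at least 40 percent at the single tested concentration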
HIF-1a cs – HIF-1a luciferase reporter signal reduction – MiaPaCa-2 cells, single concentration, counter-screen for HIF-2a inhibitor project, confirmation. shares compounds with HIF-2a block. MiaPaCa-2 HIF-1a luciferase reporter, desferoxamine, overnight. inhibition, % at 18.8 µM. actives 72% (n = 1,800);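 active means mean inhibition of the reporter signal across four replicates at the single tested dose of 50% or more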
* = called active by the depositor; . = no result given.

SMILES	PPC-1+TRAIL kill	HIF-2a block	CF NFkB inh	Peg3 prom inh	TRAIL sens C8	KKLEB cytotox	HIF-2a inh conf	HIF-1a cs	others
CC(=NNC(=S)Nc1ccc(C)cc1)c1ccccn1	.	61*	-18	74*	18	14	-28	2
O=C(Nc1cccc(Br)c1)c1cccc(OC(=S)N2CCOCC2)c1	.	-46	-4	-26	7	2	.	.
Cc1nn(C)c(C)c1CN(C)C(=O)c1cnn2c1NC(c1ccccc1)CC2C(F)(F)F (configuration not stated)	22	43*	13	35	3	-4	28	9
CC(C)Cc1nc2oc3c(Cl)ncnc3c2c2c1CCC2	45	67*	35	106*	85*	-16	49*	108*	Mdm2-MdmX confirm=103*
N=c1n(CC(=O)c2ccc(Br)cc2)c2ccccc2n1Cc1ccccc1	.	-9	-9	99*	40	-24	.	.	Mdm2-MdmX confirm=102*
O=[N+]([O-])c1nn(-c2ccc3c(c2)OCCO3)n(O)c1=Nc1ccccc1	20	82*	-18	76*	22	28	90*	100*	Mdm2-MdmX confirm=95*
CCN(CC(=O)Nc1c(F)cccc1F)C(=O)c1cc(S(=O)(=O)N(CC)CC)ccc1N1CCCCC1	.	48*	-33	40	10	6	34	36
Cc1cccc2sc(N(CCCN(C)C)C(=O)c3ccc(S(=O)(=O)N4CCc5ccccc5C4)cc3)nc12	.	14	33	30	44	-25	.	.
CC(C)(C)NC(=O)CSc1nc(O)cc(=O)[nH]1	21	41*	-20	10	4	22	6	-1
O=C(NCCOc1ccccc1Cl)c1cccc2c1C(=O)c1ccc(Cl)cc1S2(=O)=O	.	-19	-10	41	38	9	.	.
Cc1cnc(NC(=O)c2c(O)c3cccc4c3n(c2=O)CCC4)s1	1	.	.	.	.	.	.	.
Cc1cccc(NC(=S)N=Nc2c(O)[nH]c3ccccc23)c1	22	-73	19	-19	20	6	.	.
Cc1cc2oc(=O)cc(Cn3ncc(Cl)c(Cl)c3=O)c2cc1Cl	24	-38	88*	106*	6	-69*	.	.	Mdm2-MdmX confirm=103*
CCN(CC(=O)Nc1c(F)cccc1F)C(=O)c1cc(S(=O)(=O)N(C)C)ccc1N1CCCC1	.	27	10	19	3	-5	.	.
C=C1C(=O)C23CCC4C(C)(C(=O)OC)CCCC4(C)C2CCC1(O)C3 (configuration not stated)	.	91*	101*	101*	89*	-102*	99*	103*
NS(=O)(=O)c1ccc(CCNC(=O)CSc2nc3ccccc3c(=O)n2CC2CCCO2)cc1 (configuration not stated)	.	11	5	1	10	-21	.	.
CC(=O)Nc1cccc(-c2cnc(N)c(C(=O)c3cccnc3)n2)c1	.	41*	75*	71*	20	-8	.	.	Mdm2-MdmX confirm=102*
Cc1cc(NC(=O)C(C)SCC(=O)N(Cc2ccccc2)c2ccccc2)no1 (configuration not stated)	.	-15	14	32	1	-12	.	.
COc1ccccc1CCNC(=O)CNC(=O)c1ccc2ccccc2c1	.	-34	-2	-2	8	6	.	.
NC(=O)CC(NC(=O)c1ccccc1)c1ccc(NCCc2ccc(Cl)cc2)c([N+](=O)[O-])c1 (configuration not stated)	20	50*	2	16	4	-14	-3	33
CC[C@]1(C(=O)OC)[C@H]2C(=O)N(C)C(=O)[C@H]2[C@H]2CN=C(SC)N21	.	1	12	18	-14	11	.	.
Cc1cc(-n2c(C)cc(C(=O)CN3C(=O)C(=O)N(C)C3=O)c2C)no1	.	7	-9	-9	9	4	.	.
CCC(=O)N1CCN(c2ccc(NC(=O)c3ccc([N+](=O)[O-])o3)cc2)CC1	15	61*	56*	106*	43	-21	31	74*
O=C(NC(NC(=S)Nc1ccccc1)C(Cl)(Cl)Cl)c1cccc(Cl)c1 (configuration not stated)	-12	47*	19	15	-2	-9	39	102*
CCOc1ccc2nc(C)cc(Nc3cccc([N+](=O)[O-])c3)c2c1	27	63*	-26	92*	21	-23	26	101*	Mdm2-MdmX confirm=103*
SMILES	PPC-1+TRAIL kill	HIF-2a block	CF NFkB inh	Peg3 prom inh	TRAIL sens C8	KKLEB cytotox	HIF-2a inh conf	HIF-1a cs	others
CC1(C)CC(=O)C2=C(C1)OC1=C(C(=O)CC(C)(C)C1)C2c1ccc(O)cc1O	19	93*	97*	108*	45	-54*	97*	106*	Mdm2-MdmX confirm=103*
Cn1c(=S)n(C)c2ccccc21	19	55*	6	0	-6	-8	-13	-12
O=C1OCCC1Sc1nc2cc(Cl)ccc2n1Cc1ccccc1 (configuration not stated)	34	51*	9	10	8	-4	4	8
Cc1c(Nc2cc(Cl)c3nonc3c2[N+](=O)[O-])c(=O)n(-c2ccccc2)n1C	15	98*	94*	105*	9	-56*	99*	105*	Mdm2-MdmX confirm=103*
Nc1c(C(=O)NCc2ccc3c(c2)OCO3)c2nc3ccccc3nc2n1CCCN1CCOCC1	-10	-79	-26	29	7	-4	.	.
Cc1c([N+](=O)[O-])cnc(Sc2ccccc2)c1[N+](=O)[O-]	.	50*	52*	44	16	-29	48*	84*
O=[N+]([O-])c1ccc(O)c(-c2cc(C(F)(F)F)nc(-c3ccccc3)n2)c1	.	27	72*	79*	44	-65*	.	.	Mdm2-MdmX confirm=102*
C=CCn1c(Sc2ncc([N+](=O)[O-])s2)n[nH]c1=O	14	93*	14	102*	-3	17	.	.	Mdm2-MdmX confirm=103*
CCOC(=O)c1ccc(N=c2sc(C(=O)OC)cc(=O)n2Cc2ccco2)cc1	0	82*	23	100*	10	-18	65*	106*
